Measurements from PubChem BioAssay (NCI).
This is part of a sample that, as a whole, favours compounds with a hit. Of some 83,000 tested, about 20% had one in any assay.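 96-well plates, one dose, 48 hours. Percent growth reported; active if below 10.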 The source made the active and inactive calls.

Experiments:
Test in all cases: NCI-60 one-dose screen, 48 h (100 = growth as untreated, 0 = no growth, -100 = all killed)
Settings in all cases: 10 µM unless noted
T-47D breast = system: T-47D breast
BT-549 breast = system: BT-549 breast
MDA-MB-435 melanoma = system: MDA-MB-435 melanoma
SW-620 colon = system: SW-620 colon
MCF7 breast = system: MCF7 breast
HCT-116 colon = system: HCT-116 colon
HCC-2998 colon = system: HCC-2998 colon
KM12 colon = system: KM12 colon

Measured: growth

Cc1ccc(-n2cc(-c3ccccc3)c3c2N=NN2CCN=C32)cc1
inactive: T-47D breast 93.5% | BT-549 breast 125% | MDA-MB-435 melanoma 101% | SW-620 colon 92.5% | MCF7 breast 98.7% | HCT-116 colon 95.8% | HCC-2998 colon 111% | KM12 colon 102%

O=[N+]([O-])c1cc(Br)c2cccc3c2c1CC3
inactive: T-47D breast 101% | BT-549 breast 114% | MDA-MB-435 melanoma 113% | SW-620 colon 107% | MCF7 breast 89% | HCT-116 colon 106% | HCC-2998 colon 103% | KM12 colon 109%

COc1ccc2c(c1)oc1c(C)c3c(c(C)c12)C(=O)N(N)C3=O
inactive: T-47D breast 44.3% | MDA-MB-435 melanoma 36.8% | SW-620 colon 29.4% | MCF7 breast 57.3% | HCC-2998 colon 64.6% | KM12 colon 22%
active: BT-549 breast -43.5% | HCT-116 colon -13%

COc1ccc(/C=C/c2nc(Nc3ccc(Cl)cc3)c3ccccc3n2)cc1
inactive: T-47D breast 49.9% | BT-549 breast 93.4% | MDA-MB-435 melanoma 55.3% | SW-620 colon 48.7% | MCF7 breast 44% | HCT-116 colon 36.1% | HCC-2998 colon 63.9% | KM12 colon 48%

O=C1c2ccc3c4c(ccc(c24)C(=O)N1CCCNCc1ccccc1)C(=O)N(CCCNCc1ccccc1)C3=O
active: T-47D breast -29.9% | BT-549 breast -85.2% | MDA-MB-435 melanoma -54% | SW-620 colon -81.8% | MCF7 breast -83.8% | HCT-116 colon -44.9% | HCC-2998 colon -90.8% | KM12 colon -81.8%

O=C(NNc1nc2c(F)cccc2n2cccc12)c1cnccn1
inactive: T-47D breast 22.8% | BT-549 breast 38% | MDA-MB-435 melanoma 32% | SW-620 colon 29% | MCF7 breast 10.5% | HCT-116 colon 12.4% | HCC-2998 colon 52.9% | KM12 colon 23.2%

COc1cc2oc(-c3cccc(C(=O)Nc4ccc5c(c4)OCO5)c3)cc(=O)c2c(O)c1OC
inactive: T-47D breast 69.5% | BT-549 breast 84% | MDA-MB-435 melanoma 79.1% | SW-620 colon 84.5% | MCF7 breast 91.6% | HCT-116 colon 57% | HCC-2998 colon 105% | KM12 colon 70.6%

COc1ccc(/C=C2\Oc3cc(OCCCN4CCCCC4)ccc3C2=O)cc1OC
inactive: T-47D breast 97.8% | BT-549 breast 83.9% | MDA-MB-435 melanoma 100% | SW-620 colon 85% | MCF7 breast 85.9% | HCT-116 colon 76% | HCC-2998 colon 108% | KM12 colon 93.6%

Cn1cc(-c2nc(-c3c[nH]c4c(Cl)nccc34)cs2)c2cc(F)ccc21
inactive: T-47D breast 48.6% | BT-549 breast 118% | MDA-MB-435 melanoma 98.6% | SW-620 colon 102% | MCF7 breast 68.1% | HCT-116 colon 105% | HCC-2998 colon 119% | KM12 colon 96.4%

CC(=O)[C@H]1CCC/C=C/[C@@H]2C[C@H](O)C[C@H]2[C@H](O)/C=C/C(=O)O1
active: T-47D breast -12.2% | BT-549 breast 9.71% | MDA-MB-435 melanoma 8.17% | SW-620 colon -33.5% | MCF7 breast 3.81% | HCT-116 colon -45.1% | HCC-2998 colon -23.3% | KM12 colon -26.9%

Brc1ccc2[nH]cc(-c3cncn3CCc3ccccc3)c2c1
inactive: T-47D breast 22.9% | BT-549 breast 41.3% | MDA-MB-435 melanoma 57.5% | SW-620 colon 72.2% | MCF7 breast 48.9% | HCT-116 colon 43% | HCC-2998 colon 72.5% | KM12 colon 68%

COc1cc2nc(-c3ccc(Cl)cc3)cc(OCCCN3CCCCC3)c2cc1OC
active: MDA-MB-435 melanoma -22.5%
inactive: T-47D breast 35.4% | BT-549 breast 40.9% | SW-620 colon 40.8% | MCF7 breast 45.8% | HCT-116 colon 22.9% | HCC-2998 colon 67.7% | KM12 colon 44.6%

C[C@H]1[C@H](C)CC[C@]2(C(=O)Nc3ccc4ncccc4c3)CC[C@]3(C)C(=CC[C@@H]4[C@@]5(C)CCCNC(C)(C)[C@@H]5CC[C@]43C)[C@H]12
active: MDA-MB-435 melanoma -91.8% | SW-620 colon -83.9% | MCF7 breast -83.4% | HCT-116 colon -100% | HCC-2998 colon -84.4% | KM12 colon -60.5%
inactive: T-47D breast 78% | BT-549 breast 92%

O=C(c1nc2ccccc2[nH]1)C1C(c2ccc(Cl)cc2)C2CC3CCCC[C@H]3N2[C@@]12C(=O)Nc1cc(Cl)ccc12 (stereo partly drawn)
inactive: T-47D breast 24.8% | BT-549 breast 80.8% | MDA-MB-435 melanoma 24.8% | SW-620 colon 33.2% | MCF7 breast 17.3% | HCT-116 colon 23.4% | HCC-2998 colon 52% | KM12 colon 45.8%

CC(=O)N1N=C(c2ccc(-n3ccc(C(F)(F)F)n3)c(F)c2)CC1c1ccc[nH]1 (stereo not drawn)
inactive: T-47D breast 91.9% | BT-549 breast 111% | MDA-MB-435 melanoma 99.8% | SW-620 colon 107% | MCF7 breast 92.8% | HCT-116 colon 103% | HCC-2998 colon 111% | KM12 colon 101%

COc1ccc(-c2nc(S(=O)(=O)c3ccccc3)c(S(=O)CC(=O)N3CCC(C)CC3)o2)cc1 (stereo not drawn)
active: SW-620 colon 1.06% | HCT-116 colon -55.9%
inactive: T-47D breast 15.6% | BT-549 breast 33.5% | MDA-MB-435 melanoma 57.2% | MCF7 breast 24.3% | HCC-2998 colon 90.6% | KM12 colon 68.1%

CCOC(=O)CCN(CC(C)C)C(=S)Nc1ccccc1
inactive: T-47D breast 105% | BT-549 breast 106% | MDA-MB-435 melanoma 102% | SW-620 colon 107% | MCF7 breast 98.8% | HCT-116 colon 95.9% | HCC-2998 colon 108% | KM12 colon 104%

COC(=O)C(CC=O)C(=O)C(=O)Nc1cccc(C(F)(F)F)c1 (stereo not drawn)
inactive: T-47D breast 77.4% | BT-549 breast 101% | MDA-MB-435 melanoma 107% | SW-620 colon 95.6% | MCF7 breast 104% | HCT-116 colon 90.1% | HCC-2998 colon 97% | KM12 colon 100%

CCOC(=O)Oc1c(OC)cc(C(=O)c2ccc(OC)c(O)c2OC)cc1OC
active: MDA-MB-435 melanoma -47.4% | HCT-116 colon 9.57%
inactive: T-47D breast 43.8% | BT-549 breast 40.1% | SW-620 colon 20.5% | MCF7 breast 19.5% | HCC-2998 colon 39.7% | KM12 colon 25.7%

COc1cc(/C=C\c2cc(OC)c(OC)c(OC)c2)cc(NC(=O)/C=C/c2cc(OC)c(OC)c(OC)c2)c1OC
active: MDA-MB-435 melanoma -13.1%
inactive: T-47D breast 19.6% | BT-549 breast 26.2% | SW-620 colon 57% | MCF7 breast 27.6% | HCT-116 colon 41.1% | HCC-2998 colon 70.8% | KM12 colon 28.7%

CCCCCCNC(=O)Oc1ccc(/C(=C(\C)c2ccccc2)c2ccc(OCCN3CCCCC3)cc2)cc1
inactive: T-47D breast 30.1% | BT-549 breast 64.2% | MDA-MB-435 melanoma 68.2% | SW-620 colon 34.1% | MCF7 breast 12.7% | HCT-116 colon 33.9% | HCC-2998 colon 76.6% | KM12 colon 49.2%

COc1cc(C(=O)Nc2cc3c(cc2Oc2cc(C)cc(C)c2)C(=O)N(C)[C@@H](CC(=O)N(C)O)C(=O)N3)c(Br)c(OC)c1OC
active: T-47D breast 1.62% | BT-549 breast -30.2% | MDA-MB-435 melanoma -86.2% | SW-620 colon -2.61% | MCF7 breast -14.8% | HCT-116 colon -35.5% | HCC-2998 colon -45.6% | KM12 colon -28.6%

Cc1cccc(NC(=O)Nc2ccc(-n3cnc4cc(-c5ccc(O)cc5)ccc43)cc2)c1
inactive: BT-549 breast 70.8% | MDA-MB-435 melanoma 25.9% | SW-620 colon 29.6% | MCF7 breast 16.9% | HCT-116 colon 16.1% | HCC-2998 colon 63.6% | KM12 colon 13%
active: T-47D breast 4.01%

COc1cc2oc(-c3cccc(C(=O)Nc4ccc(Br)cc4)c3)cc(=O)c2c(OC)c1OC
inactive: T-47D breast 36% | BT-549 breast 45.8% | MDA-MB-435 melanoma 65.6% | SW-620 colon 94.6% | MCF7 breast 78.1% | HCT-116 colon 45.6% | HCC-2998 colon 81.9% | KM12 colon 46.6%

O=c1[nH]nc(-c2ccccc2)c2sc3ncc(-c4ccc(Br)cc4)n3c12
active: MDA-MB-435 melanoma -25.7%
inactive: T-47D breast 43.1% | BT-549 breast 52.1% | SW-620 colon 35% | MCF7 breast 28.9% | HCT-116 colon 16.6% | HCC-2998 colon 89.8% | KM12 colon 33.9%

O=C1Nc2cc(-c3cccc([N+](=O)[O-])c3)ccc2/C1=C/c1ccc[nH]1
active: T-47D breast -10.6%
inactive: BT-549 breast 23% | MDA-MB-435 melanoma 97.7% | SW-620 colon 93.3% | MCF7 breast 16% | HCT-116 colon 97.9% | HCC-2998 colon 61% | KM12 colon 46.7%

c1ccc(Cn2cnc3ccc(-c4nc(-c5ccc6c(c5)ncn6C5CCCCC5)cn5ccnc45)cc32)cc1
active: T-47D breast -2.12% | BT-549 breast -44.7% | MDA-MB-435 melanoma -6.16% | SW-620 colon 2.17% | MCF7 breast 2.03% | HCT-116 colon -75.7% | HCC-2998 colon -88% | KM12 colon -39.4%

CC1(C)c2[nH]c3ccccc3c2C[C@]2(C)[C@H]3C(=O)C=C4[C@@H]5C[C@@](C)(C(N)=O)CC[C@]5(C)CC[C@@]4(C)[C@]3(C)CC[C@@H]12
inactive: T-47D breast 20.3% | BT-549 breast 70.7% | MDA-MB-435 melanoma 83.6% | SW-620 colon 79.4% | MCF7 breast 35.3% | HCT-116 colon 46.3% | HCC-2998 colon 79.2% | KM12 colon 67.5%

COc1ccc2nc(-c3ccc(-c4noc(-c5cc(OC)c(OC)c(OC)c5)n4)cc3)[nH]c2c1
inactive: T-47D breast 83.8% | BT-549 breast 26.8% | MDA-MB-435 melanoma 39.1% | SW-620 colon 63.8% | MCF7 breast 41.3% | HCT-116 colon 33% | HCC-2998 colon 111% | KM12 colon 55.4%

Cn1ccnc1C(=O)/C=C/c1ccc(CC(=O)NC2CCCCC2)cc1
inactive: T-47D breast 47.9% | BT-549 breast 54.1% | MDA-MB-435 melanoma 54.1% | SW-620 colon 23.1% | MCF7 breast 44.3% | HCT-116 colon 21.5% | HCC-2998 colon 100% | KM12 colon 28.9%

C[C@H](c1nc2ccc(N)cc2[nH]1)[C@H]1CC[C@H]2[C@@H]3CCC4=CC(=O)CC[C@]4(C)[C@H]3CC[C@]12C
inactive: T-47D breast 77.8% | BT-549 breast 70% | MDA-MB-435 melanoma 95.7% | SW-620 colon 102% | MCF7 breast 67.9% | HCT-116 colon 74.6% | HCC-2998 colon 93.5% | KM12 colon 91.8%
